# High-throughput results deposited in PubChem BioAssay by several laboratories.
# eLon inh: E. coli protease La inhibition; P0A9M0; purified E. coli Lon protease, fluorescence polarization; inhibition, % at 7.94 µM; 360,000 tested, 0.42% active; in the data active = inhibition above about 13%, passing the limit was not always enough;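 note: 0% = enzyme with probe and DMSO and 100% = no enzyme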
# EBV gp42 inh: inhibitors of Epstein-Barr virus glycoprotein 42; Fluorescence polarization binding assay, mP read-out; inhibition, % (tested at 21.74 µM); 220,000 tested, 0.42% active; AID 1085; in the data active = inhibition above about 50%
# Target sequence (Q1HVG2 whole entry, looked up): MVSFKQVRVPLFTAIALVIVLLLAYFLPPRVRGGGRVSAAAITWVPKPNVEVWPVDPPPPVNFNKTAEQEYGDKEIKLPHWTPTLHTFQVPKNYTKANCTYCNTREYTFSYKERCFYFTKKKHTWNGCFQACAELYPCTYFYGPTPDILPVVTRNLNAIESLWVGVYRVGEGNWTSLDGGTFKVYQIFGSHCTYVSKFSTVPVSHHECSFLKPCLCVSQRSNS
# Keap1-Nrf2 PPI: disrupts human Keap1 binding to Nrf2 peptide. Q14145. Keap1 Kelch-Nrf2 peptide fluorescence polarization, 1536-well. inhibition, % at 9.4 µM. 340,000 tested, 0.15% active. AID 504523; in the data active = inhibition above about 12%; inconclusive = no clear call, values can overlap the other calls; inactive = below about 7.3%;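 note: human Keap1 Kelch domain with fluorescein labeled Nrf2 9mer peptide probe; 0% = neutral control wells and 100% = peptide positive control; higher means more block of Keap1 binding to Nrf2 peptide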
# LANA DNA inh: blocks KSHV LANA C-terminal domain binding to DNA; MBP-C-LANA/FAM-LBS DNA binding, fluorescence polarization; inhibition, % at 9 µM; 340,000 tested, 0.078% active; AID 504423;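 active = highest replicate inhibition at or above 60% at 9 µM, even if other replicates fall short; inactive = all replicates below 60% inhibition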;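 note: 0% = neutral control wells and 100% = 4 µM acridine orange control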
# cardiac RTF act: increases calcium sensitivity of human cardiac regulated thin filaments. 340,000 tested, 0.24% active. P19429+P45379. activation, % at 7.2 µM. IANBD-labeled TnC RTF fluorescence at EC20 calcium; 0% EC20 calcium, 100% full calcium;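 active = activation above the mean over all tested compounds plus 3 SD, cut at about 30% in these data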;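 note: rise in fluorescence read as greater calcium sensitivity of cardiac thin filaments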
# RTF Ca sens inh: cardiac RTF calcium desensitization. IANBD-labeled cardiac RTF, Ca2+ fluorescence. inhibition, % at 7.15 µM. 340,000 tested, 0.12% active;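 active = inhibition above the mean inhibition of all tested compounds plus 3 SD, cut at about 17% in these data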;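 note: assay run at fixed EC70 calcium of 1.6 mM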
# eLon confirm: E. coli Lon inhibition confirmation; purified E. coli Lon, fluorescence polarization; 1,400 tested, 31% active; shares compounds with eLon inh; AID 602230; inhibition, % at 7.94 µM; in the data active = inhibition above about 16%;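 note: 0% = enzyme with probe and DMSO and 100% = no enzyme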
# * hit, by the source's call; i = inactive; ? = inconclusive; . = not tested or not shown; + = active, no number. Hits are enriched below; roughly 0.98% of the tested compounds scored in any of these assays.
SMILES,eLon inh,EBV gp42 inh,Keap1-Nrf2 PPI,LANA DNA inh,cardiac RTF act,RTF Ca sens inh,eLon confirm
O=[N+]([O-])c1ccc(Cc2ccc([N+](=O)[O-])cc2)cc1,6.1,.,5.1,2.2,-8.8,-2.2,.
CC(=O)c1c(C)[nH]c(C(=O)OCC(=O)N(Cc2ccccc2)C(C)(C)C)c1C,70.8*,.,-3.1,-1.5,3.4,-8.1,-63.4
O=C(Nc1ccc(C(O)c2ccccc2)cc1)[C@H]1C[C@H](O)[C@@H](CO)O1 (some centres not stated),-12.2,.,.,.,.,.,.
CC(NC(=O)CN1CCCC1)c1ccccc1 (configuration not stated),13.9,.,-1.8,-2.6,-5.9,-0.7,.
c1coc(CNC2CCCCC2)c1,-7.2,-10.0,-2.6,1.5,1.1,-3.2,.
O=C(Oc1ccc2c(c1)O/C(=C\c1ccncc1)C2=O)c1cccs1,54.5*,11.9,-4.6,3.9,.,.,23.9*
Cc1ccccc1NC(=O)CSc1nc(=O)n(CCN2CCOCC2)c2c1CCCC2,-2.4,.,-2.7,-0.2,-1.8,-6.7,.
COc1ccc(NC(=O)c2sc3nc(Cc4ccccc4)cc(C(F)(F)F)c3c2N)cc1OC,-13.9,-18.8,-5.4,0.3,11.8,-8.5,.
Nc1c(C(=O)O)ccc2c1C(=O)c1ccccc1C2=O,-5.2,-5.6,0.1,-2.4,-1.3,1.3,.
CCCN1C(C)C(C(=O)OCC)=CN(Cc2ccc(Br)cc2)S1(=O)=O (configuration not stated),-2.3,.,-4.9,0.3,-3.2,-0.9,.
Clc1ccc(/C=N/c2c(-c3ccco3)nc3ccccn23)cc1,26.4*,23.1,1.9,3.8,8.4,-10.5,-4.1
CC(=O)c1c(C)[nH]c(C(=O)CSc2nnc(-c3ccccc3)n2Cc2ccc3c(c2)OCO3)c1C,17.8*,-9.3,3.5,-1.6,-8.5,-1.7,4.3
COc1ccccc1-c1noc2c1C(=O)NCC2,-0.8,.,.,.,.,.,.
COc1ccc(/C=N/c2c(-c3ccco3)nc3ccccn23)cc1OC,32.1*,17.5,?,3.1,2.6,-1.7,-3.1
O=C(O)c1ccc(CN2C(=O)CSC2=S)cc1,15.8*,-1.0,-12.2,-0.7,8.3,3.7,-7.0
Cc1cccc(-c2ocnc2C(=O)Nc2ncc(C)s2)c1,-15.9,.,.,.,.,.,.
Cc1ccc(SCCC(=O)Nc2ccccc2Br)cc1,0.0,-12.2,-1.9,0.7,0.8,5.5,.
Cn1c(=O)c2c(ncn2CC(=O)OCC(=O)Nc2ccc(Cl)cc2)n(C)c1=O,3.9,-8.0,-1.4,-2.7,2.0,3.0,.
COC(=O)COc1ccc2c(-c3ccc(OC)cc3)cc(=O)oc2c1,-2.2,2.9,-1.7,-1.4,-3.9,-2.4,.
CC(C)S(=O)(=O)c1csc(NC(=O)Nc2cccc([N+](=O)[O-])c2)c1Cl,22.1*,-3.5,-1.4,1.0,-1.4,1.5,-6.2
Cc1cccc(NC(=O)C2CCCN(S(=O)(=O)c3c(C)nn(C)c3C)C2)n1 (configuration not stated),12.2*,-1.7,-1.0,-3.1,-1.1,-9.5,-9.2
C=CCOC(=O)C1=C[C@H](c2coc3ccccc3c2=O)[C@@H](CCCO)[C@H](OCC)O1,26.4*,-5.6,-1.6,-0.7,3.5,-10.1,1.3
COCCNC(=O)c1c[nH]c2ccc(S(=O)(=O)Nc3ccccc3F)cc2c1=O,18.2*,.,-1.2,-1.0,-2.0,-1.1,8.8
COC(=O)c1ccc(-c2nc(CN3CCN(C(=O)c4ccco4)CC3)c(C)o2)cc1,14.9*,.,.,.,.,.,-1.6
COc1ccc(N=Cc2c(O)n(-c3ccc(OC)cc3)c(=O)c3ccccc23)cc1,1.1,-7.8,-2.8,0.7,2.4,-9.8,.
SMILES,eLon inh,EBV gp42 inh,Keap1-Nrf2 PPI,LANA DNA inh,cardiac RTF act,RTF Ca sens inh,eLon confirm
Cc1cccn2c(=O)c(C=C(C#N)C#N)c(N3CCN(C)CC3)nc12,16.5*,.,1.6,-0.4,-0.6,5.2,12.9
CCC(=O)N1CCC1(C)C(=O)Nc1ccc2nc(C)ccc2c1 (configuration not stated),-4.5,.,.,.,.,.,.
COC(=O)c1ccccc1C(=O)N(Cc1cccnc1)CC1CCCN(C2CCCCC2)C1 (configuration not stated),0.9,.,-0.3,1.1,3.9,-2.4,.
COC(=O)C1=C(C)NC(C)=C(C(=O)OCC2CCCO2)C1c1cccc(Cl)c1 (configuration not stated),21.8*,.,0.5,-1.5,-5.8,-1.7,-1.4
CCCCc1ncc(CN2CCC(n3nccc3NC(=O)C(OC)c3ccccc3)CC2)[nH]1 (configuration not stated),-3.6,.,-3.1,0.3,-2.2,-8.7,.
COc1ccc(Cl)cc1-c1cc(C(=O)Nc2ccc(Br)cc2)[nH]n1,-6.8,.,.,.,.,.,.
CC(OC(=O)Cn1cnc2c1c(=O)n(C)c(=O)n2C)C(=O)Nc1ccc(Cl)cc1 (configuration not stated),26.5*,.,-4.5,-0.3,-1.0,1.1,-1.6
COc1ccc(/C=C\C(=O)NCc2ccc3c(c2)cc(C)n3C)cc1OC,25.2*,-11.5,-3.4,0.4,-1.6,-6.8,-11.0
CCOC(=O)C(=C1Nc2ccccc2N1)n1c(-c2ccco2)nc2ccccc21,41.0*,.,.,.,.,.,20.2*
CCCCCCc1cc2cc(S(=O)(=O)c3ccc(F)c(Cl)c3)c(=O)oc2cc1O,83.5*,-7.5,-0.7,3.5,-14.6,-10.0,-51.4
COc1ncnc2c1NC1=C(S2)C(=NCCC(=O)O)CC(C)(C)C1,64.8*,139.5*,-0.7,22.6,28.1,-29.1,154.0*
CCN(CC)c1ccc(/C=N/NC(=O)c2cc3ccccc3[nH]2)cc1,16.1*,.,-1.3,-2.4,-3.4,2.7,8.8
O=C(Nc1cccc([N+](=O)[O-])c1)Nc1cccc([N+](=O)[O-])c1,10.4,2.6,-3.3,-1.0,0.3,-17.0,.
NC(=O)C1CCN(c2nc(-c3cccc(N)c3)cs2)CC1,0.2,.,-0.6,1.4,-3.6,4.9,.
Cc1ccc(C2(C)NC(=O)N(CC(=O)Nc3ccc(S(=O)(=O)Nc4nccs4)cc3)C2=O)cc1 (configuration not stated),0.9,.,-5.3,1.6,2.6,-0.2,.
C=CCCC(=O)NC1CCCc2c1cnn2-c1ccccc1F (configuration not stated),29.4*,.,-4.8,-0.7,-0.3,-3.6,1.9
COc1ccc(NC(=O)CN(C)C(=O)CCNS(=O)(=O)c2ccc(Br)cc2)cc1,1.1,.,0.0,-0.1,1.4,-0.7,.
COC(=O)c1ccccc1NC(=O)CSc1nnc(-c2cccnc2)o1,2.2,.,-5.7,-2.6,-3.1,-14.0,.
CCC(=O)Nc1nnc(C(C)(C)C)s1,18.3*,-9.3,-6.9,-0.6,-4.7,1.5,-9.9
